About 7,900 targets were measured; listed, in parts, are those with a hit and a random draw of the rest. About 0.6% of all pairs of compound and target were hits.
What was measured:
Experiment in all cases: log2 fold change, soluble protein after heating vs DMSO (PISA); higher = thermal stabilisation; K562 cells, 10 uM, 30 min; active = over 0.2 and 3.5 SD of the protein, either way, in both replicates (recomputed)
erlotinib = compound: C#Cc1cccc(Nc2ncnc3cc(OCCOC)c(OCCOC)cc23)c1 [erlotinib]
Summary of the method: (§1)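 K562 cells at 2×10^6 cells/mL were given 10 μM compound for 30 min. Aliquots then went through 3 min of heating across 48°C-58°C, were pooled, and were extracted in PBS with 0.5% NP-40 at 4°C, and the supernatant after 21,000xg for 90 min was quantified by TMTpro 16plex LC-MS/MS with channel sums equalised. Thermal stability relative to control samples, from duplicates, is given as log2 fold change.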

[1] = compound: C/C(=N\NC(=O)C1=CC(=CC=C1)S(=O)(=O)N2CCOCC2)/C3=C(C=CC(=C3)Cl)O
Summary of the method: as §1

[2] = compound: C1=CC(=C(C=C1Cl)C2=NC3=NC=CN=C3C(=N2)NC4=CC=NC=C4)F
Summary of the method: as §1

[3] = compound: C1=CC(=CC=C1C2=NC3=C(N2)C=C(C=C3)C(=O)N)OC4=CC=C(C=C4)Cl
Summary of the method: as §1

[4] = compound: C1=CC2=C(C=CC(=C2)/C=C\3/C(=O)NC(=NCC4=CC=CS4)S3)N=C1
Summary of the method: as §1

[5] = compound: C1=CC2=NC=CN=C2C=C1/C=C/3\C(=O)NC(=O)S3
Summary of the method: as §1

[6] = compound: C1=CC=C(C=C1)C2=NC(=C(N2)C3=CC=NC=C3)C4=CC(=C(C=C4)Cl)O
Summary of the method: as §1

[7] = compound: C1=CC=C2C(=C1)C3=NNC4=CC=CC(=C43)C2=O
Summary of the method: as §1

[8] = compound: C1CCN(C1)C(=O)NC2=CC=CC(=C2)NC3=NC=C(C(=N3)NCCC4=CN=CN4)Br
Summary of the method: as §1

[9] = compound: C1CN(CCC1(CC2=CC=C(C=C2)Cl)N)C3=NC=NC4=C3C=CN4
Summary of the method: as §1

IRAK-1-4 Inhibitor I = compound: C1COCCN1CCN2C3=CC=CC=C3N=C2NC(=O)C4=CC(=CC=C4)[N+](=O)[O-] [IRAK-1-4 Inhibitor I]
Summary of the method: as §1

ibrutinib = compound: C=CC(=O)N1CCC[C@@H](n2nc(-c3ccc(Oc4ccccc4)cc3)c3c(N)ncnc32)C1 [ibrutinib]
Summary of the method: as §1

[10] = compound: CC(=O)c1cnc2ccc(-c3cc(Cl)c(O)c(Cl)c3)nc2c1N[C@H]1CC[C@H](CN(C)C)CC1
Summary of the method: as §1

ralimetinib = compound: CC(C)(C)Cn1c(N)nc2ccc(-c3[nH]c(C(C)(C)C)nc3-c3ccc(F)cc3)nc21 [ralimetinib]
Summary of the method: as §1

[11] = compound: CC(C)(O)CC(=O)NCCn1ccc2ncnc(Nc3ccc(Oc4cccc(C(F)(F)F)c4)c(Cl)c3)c21
Summary of the method: as §1

[12] = compound: CC(C)C1=C2N=C(C=C(N2N=C1)NCC3=CC=CC=C3)NCCCCCCN
Summary of the method: as §1

[13] = compound: CC(C)C[C@@H](C=O)NC(=O)[C@H](CC(C)C)NC(=O)[C@H](CC(C)C)NC(=O)OCc1ccccc1
Summary of the method: as §1

pinometostat = compound: CC(C)N(C[C@H]1O[C@@H](n2cnc3c(N)ncnc32)[C@H](O)[C@@H]1O)[C@H]1C[C@@H](CCc2nc3cc(C(C)(C)C)ccc3[nH]2)C1 [pinometostat]
Summary of the method: as §1

[14] = compound: CC1=C(C(CC(=O)N1)C2=CC=C(C=C2)C(F)(F)F)C(=O)NC3=C(C=C4C(=C3)C=NN4)F
Summary of the method: as §1

[15] = compound: CC1=C(C2=C(C=C1)C(=O)C3=CC=CC=C3N2CCCN)C
Summary of the method: as §1

Measured: log2 fold change

ARFGAP1 (UniProt Q8N6T3)
UniProt Q8N6T3, sequence (Q8N6T3 whole entry, looked up): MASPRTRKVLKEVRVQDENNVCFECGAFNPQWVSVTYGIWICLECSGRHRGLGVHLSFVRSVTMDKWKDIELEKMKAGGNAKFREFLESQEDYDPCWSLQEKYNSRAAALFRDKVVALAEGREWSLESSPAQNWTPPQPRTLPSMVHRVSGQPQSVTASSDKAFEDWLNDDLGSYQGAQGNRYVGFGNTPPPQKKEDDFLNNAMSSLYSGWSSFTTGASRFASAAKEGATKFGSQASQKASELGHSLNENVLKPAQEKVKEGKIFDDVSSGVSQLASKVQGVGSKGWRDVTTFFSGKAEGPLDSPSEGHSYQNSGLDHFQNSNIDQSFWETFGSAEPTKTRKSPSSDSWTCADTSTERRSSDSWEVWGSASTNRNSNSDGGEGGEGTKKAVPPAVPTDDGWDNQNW
inactive: erlotinib -0.017 | [1] 0.131 | [2] 0.086 | [3] -0.072 | [4] -0.017 | [5] -0.018 | [6] -0.069 | [7] 0.035 | [8] -0.037 | [9] 0.001 | IRAK-1-4 Inhibitor I -0.008 | ibrutinib 0.005 | [10] -0.013 | ralimetinib 0.07 | [11] -0.012 | [12] -0.11 | [13] -0.017 | pinometostat -0.027 | [14] 0.02 | [15] 0.002

BZW1 isoform 3 (UniProt Q7L1Q6)
inactive: erlotinib 0.049 | [1] 0.176 | [2] -0.001 | [3] -0.088 | [4] 0.054 | [5] 0.019 | [6] 0.042 | [7] 0.039 | [8] -0.059 | [9] -0.101 | IRAK-1-4 Inhibitor I -0.118 | ibrutinib -0.123 | [10] 0.005 | ralimetinib 0.049 | [11] -0.296 | [13] 0.007 | pinometostat 0.123 | [14] 0.006 | [15] 0.068
active: [12] -0.422

ATP11A (UniProt P98196)
inactive: erlotinib -0.038 | [1] 0.015 | [2] 0.004 | [3] 0.005 | [4] -0.038 | [5] 0.035 | [6] -0.048 | [7] -0.085 | [8] -0.035 | [9] 0.012 | IRAK-1-4 Inhibitor I -0.003 | ibrutinib 0.007 | [10] 0.018 | ralimetinib 0 | [11] -0.026 | [12] 0.073 | [13] 0.052 | pinometostat 0.004 | [14] 0.05 | [15] 0.036

ABCA4 (UniProt P78363)
inactive: erlotinib 0.191 | [1] -0.367 | [2] 0.107 | [3] -0.151 | [4] 0.062 | [5] -0.073 | [6] 0.042 | [7] 0.044 | [8] 0.033 | [9] 0.145 | IRAK-1-4 Inhibitor I 0.128 | ibrutinib 0.078 | [10] -0.014 | ralimetinib 0.215 | [11] -0.047 | [12] 0.127 | [13] 0.481 | pinometostat -0.06 | [14] -0.05 | [15] 0.082

ATOX1 (UniProt O00244)
UniProt O00244, sequence (O00244 whole entry, looked up): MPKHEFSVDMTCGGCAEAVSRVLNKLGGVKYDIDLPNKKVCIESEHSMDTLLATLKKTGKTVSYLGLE
inactive: erlotinib -0.033 | [1] 0.307 | [2] 0.141 | [3] 0.068 | [4] -0.089 | [5] 0.074 | [6] 0.242 | [7] 0.112 | [8] -0.061 | [9] 0.024 | IRAK-1-4 Inhibitor I 0.018 | ibrutinib 0.01 | [10] 0.154 | ralimetinib 0.23 | [11] -0.005 | [12] 0.109 | [13] -0.198 | pinometostat -0.153 | [14] -0.004 | [15] 0.099

ARFGAP2 (UniProt Q8N6H7)
UniProt Q8N6H7, sequence (Q8N6H7 whole entry, looked up): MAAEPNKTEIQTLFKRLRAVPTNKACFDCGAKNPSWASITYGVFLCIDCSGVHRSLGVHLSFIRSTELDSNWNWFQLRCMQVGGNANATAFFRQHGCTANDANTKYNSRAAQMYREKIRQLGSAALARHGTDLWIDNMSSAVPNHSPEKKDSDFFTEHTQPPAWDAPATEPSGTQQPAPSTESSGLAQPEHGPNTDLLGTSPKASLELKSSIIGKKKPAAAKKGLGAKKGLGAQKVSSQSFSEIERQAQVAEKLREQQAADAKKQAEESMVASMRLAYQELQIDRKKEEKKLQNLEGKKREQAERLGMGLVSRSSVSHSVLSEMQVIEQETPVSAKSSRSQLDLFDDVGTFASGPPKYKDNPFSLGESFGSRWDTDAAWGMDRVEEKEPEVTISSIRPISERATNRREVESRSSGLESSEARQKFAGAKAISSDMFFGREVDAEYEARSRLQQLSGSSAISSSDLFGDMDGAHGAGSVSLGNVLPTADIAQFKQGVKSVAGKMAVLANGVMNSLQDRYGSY
inactive: erlotinib 0.017 | [1] 0.034 | [2] 0.019 | [3] -0.016 | [4] 0.06 | [5] 0 | [6] -0.01 | [7] -0.007 | [8] -0.053 | [9] -0.009 | IRAK-1-4 Inhibitor I -0.016 | ibrutinib -0.064 | [10] -0.014 | ralimetinib -0.001 | [11] -0.032 | [12] 0.062 | [13] -0.005 | pinometostat 0.046 | [14] -0.006 | [15] 0.005

ATP6V1H (UniProt Q9UI12)
active: [12] -0.241
inactive: erlotinib -0.055 | [1] 0.015 | [2] 0.034 | [3] 0.035 | [4] -0.008 | [5] 0.045 | [6] -0.131 | [7] 0.024 | [8] -0.051 | [9] -0.097 | IRAK-1-4 Inhibitor I -0.011 | ibrutinib -0.033 | [10] -0.065 | ralimetinib 0.007 | [11] -0.014 | [13] 0.043 | pinometostat -0.002 | [14] -0.006 | [15] 0.028

BRIX1 (UniProt Q8TDN6)
UniProt Q8TDN6, sequence (Q8TDN6 whole entry, looked up): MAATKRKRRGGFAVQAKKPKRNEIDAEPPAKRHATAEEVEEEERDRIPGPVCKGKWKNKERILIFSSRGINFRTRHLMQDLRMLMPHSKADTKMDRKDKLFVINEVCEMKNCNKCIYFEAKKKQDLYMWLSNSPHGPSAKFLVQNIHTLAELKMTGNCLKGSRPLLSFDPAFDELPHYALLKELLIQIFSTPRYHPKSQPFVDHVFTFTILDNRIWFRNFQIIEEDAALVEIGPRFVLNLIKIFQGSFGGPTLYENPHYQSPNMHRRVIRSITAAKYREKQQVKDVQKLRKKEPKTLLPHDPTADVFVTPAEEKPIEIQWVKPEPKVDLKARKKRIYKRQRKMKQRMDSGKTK
inactive: erlotinib -0.093 | [1] -0.05 | [2] -0.415 | [3] -0.089 | [4] 0.003 | [5] 0.046 | [6] -0.046 | [7] -0.167 | [8] 0.017 | [9] -0.387 | IRAK-1-4 Inhibitor I -0.1 | ibrutinib -0.011 | [10] 0.021 | ralimetinib 0.133 | [11] 0.091 | [12] 0.137 | [13] 0.041 | pinometostat 0.361 | [14] -0.051
active: [15] -1.43

ALDH18A1 (UniProt P54886)
active: [11] -0.497
inactive: erlotinib 0.016 | [1] 0.092 | [2] 0.089 | [3] -0.084 | [4] -0.007 | [5] -0.204 | [6] -0.093 | [7] -0.091 | [8] -0.015 | [9] -0.057 | IRAK-1-4 Inhibitor I 0 | ibrutinib -0.098 | [10] 0 | ralimetinib -0.057 | [12] -0.269 | [13] 0 | pinometostat -0.053 | [14] -0.059 | [15] 0.184

ACO2 (UniProt Q99798)
UniProt Q99798, sequence (Q99798 whole entry, looked up): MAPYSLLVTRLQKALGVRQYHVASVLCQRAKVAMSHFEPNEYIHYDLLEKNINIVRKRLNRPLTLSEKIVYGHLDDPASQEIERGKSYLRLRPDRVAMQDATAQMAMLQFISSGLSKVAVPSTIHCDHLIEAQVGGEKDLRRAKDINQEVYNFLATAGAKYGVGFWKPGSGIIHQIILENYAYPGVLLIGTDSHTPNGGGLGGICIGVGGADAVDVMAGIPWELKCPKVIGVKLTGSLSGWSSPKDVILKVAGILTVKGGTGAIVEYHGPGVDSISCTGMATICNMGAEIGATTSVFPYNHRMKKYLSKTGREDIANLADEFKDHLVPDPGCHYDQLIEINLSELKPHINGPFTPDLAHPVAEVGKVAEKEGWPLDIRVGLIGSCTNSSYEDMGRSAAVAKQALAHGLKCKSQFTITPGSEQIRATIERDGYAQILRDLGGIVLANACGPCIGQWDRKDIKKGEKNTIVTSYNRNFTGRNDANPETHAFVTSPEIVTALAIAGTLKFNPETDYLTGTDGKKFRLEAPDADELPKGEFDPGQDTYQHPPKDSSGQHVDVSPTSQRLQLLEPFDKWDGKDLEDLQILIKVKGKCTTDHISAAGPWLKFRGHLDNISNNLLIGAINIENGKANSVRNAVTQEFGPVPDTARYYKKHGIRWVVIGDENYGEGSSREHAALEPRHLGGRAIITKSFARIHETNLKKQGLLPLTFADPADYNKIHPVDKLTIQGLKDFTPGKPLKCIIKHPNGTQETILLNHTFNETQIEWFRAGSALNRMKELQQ
active: [5] -0.244
inactive: erlotinib 0.049 | [1] 0.008 | [2] 0.105 | [3] -0.014 | [4] 0.077 | [6] 0.036 | [7] 0.009 | [8] 0.018 | [9] 0.015 | IRAK-1-4 Inhibitor I 0.023 | ibrutinib 0.025 | [10] -0.016 | ralimetinib -0.019 | [11] -0.068 | [12] -0.058 | [13] -0.022 | pinometostat -0.033 | [14] -0.049 | [15] 0.076

BTAF1 (UniProt O14981)
UniProt O14981, sequence (O14981 whole entry, looked up): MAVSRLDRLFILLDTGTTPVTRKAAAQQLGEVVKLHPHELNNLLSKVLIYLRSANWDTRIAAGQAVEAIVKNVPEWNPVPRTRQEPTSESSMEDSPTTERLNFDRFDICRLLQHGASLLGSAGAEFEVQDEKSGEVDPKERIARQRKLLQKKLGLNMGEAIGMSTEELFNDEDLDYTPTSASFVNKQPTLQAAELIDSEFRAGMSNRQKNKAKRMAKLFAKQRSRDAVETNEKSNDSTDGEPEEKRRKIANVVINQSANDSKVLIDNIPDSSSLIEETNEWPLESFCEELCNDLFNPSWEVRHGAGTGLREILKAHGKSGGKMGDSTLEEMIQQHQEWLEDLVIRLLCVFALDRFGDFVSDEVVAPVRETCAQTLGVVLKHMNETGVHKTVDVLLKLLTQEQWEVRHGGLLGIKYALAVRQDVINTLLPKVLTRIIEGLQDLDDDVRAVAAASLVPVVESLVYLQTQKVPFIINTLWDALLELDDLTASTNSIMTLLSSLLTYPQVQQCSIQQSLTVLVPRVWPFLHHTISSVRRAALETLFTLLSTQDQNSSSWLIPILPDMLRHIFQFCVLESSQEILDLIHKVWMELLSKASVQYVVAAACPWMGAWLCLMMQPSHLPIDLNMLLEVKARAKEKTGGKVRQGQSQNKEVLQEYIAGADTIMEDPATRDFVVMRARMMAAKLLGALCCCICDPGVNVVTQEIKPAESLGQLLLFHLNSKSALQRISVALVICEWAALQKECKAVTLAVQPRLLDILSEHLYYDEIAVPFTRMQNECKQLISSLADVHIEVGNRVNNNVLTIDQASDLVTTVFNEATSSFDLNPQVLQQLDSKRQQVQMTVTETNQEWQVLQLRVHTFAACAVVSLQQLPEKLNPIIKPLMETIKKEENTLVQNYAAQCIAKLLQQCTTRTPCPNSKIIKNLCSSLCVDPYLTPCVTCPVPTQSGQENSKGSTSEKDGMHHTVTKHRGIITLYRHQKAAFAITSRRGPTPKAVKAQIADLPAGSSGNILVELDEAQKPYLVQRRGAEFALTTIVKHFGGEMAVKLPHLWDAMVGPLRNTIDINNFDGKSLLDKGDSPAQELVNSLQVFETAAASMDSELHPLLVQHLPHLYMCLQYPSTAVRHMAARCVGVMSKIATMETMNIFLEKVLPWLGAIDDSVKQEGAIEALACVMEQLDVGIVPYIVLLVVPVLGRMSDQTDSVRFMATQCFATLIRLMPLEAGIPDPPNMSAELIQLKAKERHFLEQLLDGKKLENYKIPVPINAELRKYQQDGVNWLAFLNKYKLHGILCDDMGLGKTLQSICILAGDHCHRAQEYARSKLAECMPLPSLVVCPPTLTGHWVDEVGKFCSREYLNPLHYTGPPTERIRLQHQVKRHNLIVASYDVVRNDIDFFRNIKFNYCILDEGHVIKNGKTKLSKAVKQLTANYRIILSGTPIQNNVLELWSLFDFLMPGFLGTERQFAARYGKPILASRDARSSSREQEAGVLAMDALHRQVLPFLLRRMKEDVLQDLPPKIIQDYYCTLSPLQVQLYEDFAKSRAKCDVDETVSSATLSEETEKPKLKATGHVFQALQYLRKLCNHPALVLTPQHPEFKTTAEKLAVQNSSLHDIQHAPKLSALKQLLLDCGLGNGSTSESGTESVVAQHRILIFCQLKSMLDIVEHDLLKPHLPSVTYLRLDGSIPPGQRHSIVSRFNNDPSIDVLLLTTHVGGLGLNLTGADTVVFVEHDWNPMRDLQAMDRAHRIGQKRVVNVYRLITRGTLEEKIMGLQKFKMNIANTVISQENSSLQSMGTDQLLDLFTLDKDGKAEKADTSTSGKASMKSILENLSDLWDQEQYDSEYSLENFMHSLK
inactive: erlotinib 0.04 | [1] 0.078 | [2] 0.072 | [3] 0.005 | [4] 0.048 | [5] -0.006 | [6] -0.038 | [7] -0.032 | [8] 0.011 | [9] 0.05 | IRAK-1-4 Inhibitor I 0.021 | ibrutinib 0.029 | [10] 0.022 | ralimetinib -0.043 | [11] -0.168 | [12] -0.131 | [13] 0.01 | pinometostat -0.011 | [14] 0.003 | [15] -0.087

ANKZF1 (UniProt Q9H8Y5)
inactive: erlotinib 0.142 | [1] 0.032 | [2] -0.141 | [3] 0 | [4] 0.015 | [5] -0.108 | [6] -0.035 | [7] -0.039 | [8] 0.057 | [9] -0.022 | IRAK-1-4 Inhibitor I -0.052 | ibrutinib 0.031 | [10] -0.19 | ralimetinib 0.189 | [11] 0 | [12] -0.065 | [13] 0.192 | pinometostat 0.136 | [14] 0.034 | [15] -0.069

ACADM isoform 2 (UniProt P11310)
inactive: erlotinib -0.015 | [1] 0.014 | [2] 0.013 | [3] 0.149 | [4] 0.044 | [5] 0.002 | [6] 0.059 | [7] -0.001 | [8] 0.008 | [9] 0.067 | IRAK-1-4 Inhibitor I 0.028 | ibrutinib 0.034 | [10] -0.013 | ralimetinib -0.068 | [11] -0.043 | [12] 0.051 | [13] -0.001 | pinometostat -0.085 | [14] -0.006 | [15] 0

ASH2L (UniProt Q9UBL3)
inactive: erlotinib -0.021 | [1] 0.025 | [2] 0.019 | [3] -0.062 | [4] -0.012 | [5] 0.022 | [6] 0.001 | [7] -0.029 | [8] -0.004 | [9] 0.052 | IRAK-1-4 Inhibitor I -0.022 | ibrutinib -0.048 | [10] -0.046 | ralimetinib 0.004 | [11] -0.018 | [12] 0.016 | [13] -0.004 | pinometostat -0.013 | [14] -0.013 | [15] -0.044

ATIC (UniProt P31939)
UniProt P31939, sequence (P31939 whole entry, looked up): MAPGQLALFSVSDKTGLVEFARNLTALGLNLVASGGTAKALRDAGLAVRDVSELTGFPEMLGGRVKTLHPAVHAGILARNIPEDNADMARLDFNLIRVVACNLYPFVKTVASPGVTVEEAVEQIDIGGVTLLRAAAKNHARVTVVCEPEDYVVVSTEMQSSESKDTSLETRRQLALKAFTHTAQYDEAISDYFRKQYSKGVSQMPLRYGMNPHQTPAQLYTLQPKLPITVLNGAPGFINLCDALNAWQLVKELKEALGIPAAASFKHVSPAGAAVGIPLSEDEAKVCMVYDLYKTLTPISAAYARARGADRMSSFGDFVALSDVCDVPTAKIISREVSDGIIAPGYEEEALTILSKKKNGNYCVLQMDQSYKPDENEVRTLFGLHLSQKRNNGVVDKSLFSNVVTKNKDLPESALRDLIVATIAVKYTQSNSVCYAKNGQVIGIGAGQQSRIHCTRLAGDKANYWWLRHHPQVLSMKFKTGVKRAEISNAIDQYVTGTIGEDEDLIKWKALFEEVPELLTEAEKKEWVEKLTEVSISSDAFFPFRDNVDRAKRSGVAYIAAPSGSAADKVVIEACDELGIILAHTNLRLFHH
inactive: erlotinib 0.031 | [1] 0.033 | [2] 0.062 | [3] 0.006 | [4] 0.005 | [5] -0.067 | [6] 0.094 | [7] 0.016 | [8] -0.031 | [9] 0.035 | IRAK-1-4 Inhibitor I 0.018 | ibrutinib 0.013 | [10] -0.015 | ralimetinib -0.007 | [11] 0 | [12] 0.079 | [13] -0.044 | pinometostat -0.04 | [14] -0.023 | [15] 0.064

BLVRB (UniProt P30043)
UniProt P30043, sequence (P30043 whole entry, looked up): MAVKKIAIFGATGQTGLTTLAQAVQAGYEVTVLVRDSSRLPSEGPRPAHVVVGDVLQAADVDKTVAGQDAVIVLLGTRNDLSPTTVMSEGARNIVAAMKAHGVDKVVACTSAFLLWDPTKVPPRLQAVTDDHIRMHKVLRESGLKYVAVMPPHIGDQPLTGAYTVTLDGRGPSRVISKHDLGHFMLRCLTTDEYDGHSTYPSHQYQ
active: [2] 0.237
inactive: erlotinib 0.03 | [1] 0.112 | [3] -0.031 | [4] -0.015 | [5] 0.072 | [6] 0.042 | [7] 0.014 | [8] 0.001 | [9] 0.056 | IRAK-1-4 Inhibitor I 0.075 | ibrutinib 0.037 | [10] 0.154 | ralimetinib 0.056 | [11] -0.019 | [12] -0.048 | [13] -0.037 | pinometostat -0.005 | [14] -0.046 | [15] 0.059

Source: the supplement of paper PMC10849652
